Screening results as filed in PubChem BioAssay.
KDM5B inh = blocks human KDM5B histone demethylase activity; KDM5B demethylase, FDH-coupled NADH fluorescence (FDH is formaldehyde dehydrogenase); 2.6% of 220,000 active; Potency, µM (top dose mostly 57.7 µM), most hits filed as inhibitors; Q9UGL1; active = well fitted inhibition curve with a large enough effect; note: 0% is about no effect; nearly all actives have a fitted effect of over 70% in size
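KDM5BΔAP (200 nM final) in 50 mM HEPES pH 7.5, 0.01% Tween-20 was preincubated 10 min at RT with compound over a concentration range. Substrate mix (H3K4me3 12.5 µM, α-KG 25 µM, Fe²⁺, ascorbate, NAD⁺, FDH) was added, and NADH fluorescence change over 30 min gave dose-response curves.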
Active calls of the source: *; i = inactive. This excerpt belongs to a sample that is enriched for hits. Potency is the fitted concentration of half-maximal effect.

SMILES	KDM5B inh
Cc1ccc(C)c(N=C/C(C(=O)C(F)(F)F)=C(\O)c2cccs2)c1	i
CC(C)=CC1C(C(=O)Nc2c(C)cccc2C(C)C)C1(C)C (stereo not given)	i
O=C(Cc1ccc(N2CCCC2=O)cc1)N1CCC(C(=O)N2CCCCCC2)CC1	i
CSC1=N/C(=C\c2ccc(OC(C)=O)cc2)C(=O)S1	i
COc1ccccc1C1NC(=O)N(CCC(C)C)C2=C1C(=O)OC2 (stereo not given)	i
Cc1ccccc1-n1nnnc1C(C)(C)N1CCOCC1	i
Cc1[nH]c2ccccc2c1CC(=O)N1CCN(S(=O)(=O)c2ccccc2F)CC1	i
Cn1c(=O)c2sc3c(c2n(CC(=O)NCCc2ccccc2)c1=O)COC(C)(C)C3	i
NC(=O)c1cccc(NC(=O)c2ccccc2CSc2nc3ccccc3o2)c1	i
O=C(c1ccc(N2CCC(O)CC2)nc1)N1CCC(Oc2cccnc2)CC1	i
COc1c(C2CC(=O)Nc3c2ncn3-c2cccc(C(F)(F)F)c2)cc2c(c1OC)OCO2 (stereo not given)	i
N#CCCN(C(=O)Cn1nc(C(=O)O)c2ccccc2c1=O)c1ccc(F)cc1	i
COc1cccc(-c2nc(-c3c(C)noc3C)cc3[nH]c(C)cc23)c1OC	i
FC(F)(F)c1cccc(OCc2noc(-c3ccsc3)n2)c1	i
CCN(CC)c1cc(CCC(=O)NCCOC)ccn1	18µM*
C[C@@H]1C(=O)O[C@H]2[C@H]1CC[C@@]1(C)Cc3sc(NC(=O)c4ccc(N(C)C)cc4)nc3[C@@H](C)[C@H]21	28µM*
Cc1cccc(OCCc2noc(C3CCCNC3)n2)c1 (stereo not given)	i
c1ccc(Nc2ccccn2)nc1	i
COC(=O)c1ccccc1NC(=O)CN1N=C(c2ccccc2)c2cc(Cl)ccc2S1(=O)=O	i
c1ccc2c(CNC3CC3)cccc2c1	i
Cc1cc(C)cc(NC(=O)CSc2ncc(CO)n2CC(=O)NC(C)C)c1	i
O=C(c1cc(-c2cccs2)[nH]n1)N1CCN(c2ccccn2)CC1	i
Cc1cn2nc(C(=O)NCCc3ccccc3)cc2c(=O)[nH]1	i
COc1ncc(-c2cnc3[nH]cc(CC(=O)N4CCOCC4)c3c2)cn1	i
Cc1nn2c(c1-c1ccccc1OCc1ccccc1)N(CC1CC1)CCC2	35µM*
SMILES	KDM5B inh
COc1ccc(-c2noc([C@@H]3CCCN3C(=O)CCc3ccccc3)n2)cc1OC	28µM*
CC1(CCCCN2CCOCC2)COc2ccc(C(=O)Nc3ccc(Cl)cc3)cc2N1 (stereo not given)	25µM*
CCCc1ncncc1C(=O)N1CCc2onc(-c3ccccc3F)c2C1	i
O=C(NN=C(c1ccccc1)c1ccccc1)c1ccc[n+]([O-])c1	i
COc1ccc2nc3n(c2c1)[C@@H](CNC(=O)c1ccc(C#N)cc1)COC3	i
O=C(NCc1cnccn1)c1nc(-c2ccccc2)cc2[nH]ccc12	i
COc1ccc(C(=O)Nc2c(C)nc(Nc3ccc(C)cc3)nc2Nc2ccc(C)cc2)cc1OC	i
COc1ccc(CC(=O)N2Cc3ccccc3CC3(CCN(C)C3)C2)cc1 (stereo not given)	i
CCn1cc(S(=O)(=O)N2CCCC2C(=O)O)c(C)n1 (stereo not given)	i
COc1ccc(-c2nc3cc(NC(=O)c4ccccc4OC)ccc3o2)cc1Cl	i
CC(Sc1cccc2cccnc12)C(=O)NC(=O)NC(C)(C)C (stereo not given)	i
Cc1nn2c(c1-c1ccccc1Oc1ccccc1)N(C(=O)Cc1cccc(F)c1)CCC2	i
Fc1cc(F)cc(Cc2nc3nccc(-c4ccccc4)n3n2)c1	28µM*
COc1ccc(C(=O)COc2cccc(C#N)c2)cc1OC	i
COc1ccc2ccccc2c1/C=C(/C#N)C(=O)Nc1ccccc1C(F)(F)F	i
N#Cc1ccc(CN2CCC3(CC2)CC(=O)Nc2ccccc2O3)cc1	i
CN(C)CCN(C)C(=O)c1ccc(-c2ncc3cnc(-c4ccccc4)cn23)cc1	32µM*
COc1ccc(-c2noc([C@@H]3CCCN3C(=O)Cc3ccc(F)cc3)n2)cc1	i
C=CCn1c(-n2nc(C)c(C)c2C)nc2c1c(=O)[nH]c(=O)n2C	i
CCCn1cc(CNC(=O)c2ccc3c(c2)n(CC)c(=O)c2ccnn23)c(C)n1	22µM*
COc1ccc(CNC(=O)C2CCCN(S(=O)(=O)c3cc(-c4noc(C)n4)ccc3C)C2)cc1 (stereo not given)	i
Cc1nc(-c2cccc(Cl)c2)n(Cc2ccc(F)c(F)c2)c(=O)c1CCO	i
O=S(Cc1cccc(C(F)(F)F)c1)Cc1c(F)cccc1Cl (stereo not given)	i
CCN(Cc1ccc(OC)c(F)c1)C(=O)CN1CCC(c2nc3ccccc3s2)CC1	i
CC(C)NC(=O)c1nc(-c2ccc(Cl)nc2)c2ccccn12	32µM*
SMILES	KDM5B inh
CCCCC1CCC(C(=O)C2CCC(c3ccccc3)C2)CC1 (stereo not given)	i
Clc1ccc(Nc2nc(NC3CCCCCC3)nc3c2cnn3-c2ccccc2)cc1	i
CCOC(=O)c1scc(-c2ccccc2)c1S(=O)(=O)Nc1cccc(CC)c1	i
COC[C@@H]1CN(Cc2cnn(C)c2)C[C@H]1C(=O)N(C)C	i
Cc1ccc(OC(C)C(=O)NCCc2c[nH]c3ccccc23)cc1 (stereo not given)	i
C=CCNC(=O)c1cc(-c2ccncc2)nc2ccccc12	i
CCC1Oc2ccc(NC(=O)c3ccccc3OC(C)=O)cc2CN(Cc2ccccc2F)C1=O (stereo not given)	25µM*
CN(C)c1cccc(C(=O)NCCC2CCN(C(=O)Nc3cc(F)cc(F)c3)CC2)c1	32µM*
COCCN1CCC2(C1)CN(C)c1ccc(C(=O)NCc3ccccc3)cc12 (stereo not given)	35µM*
COc1cc(CNC(=O)c2nc3nc(-c4ccccc4)c(Cl)cc3n2C)cc(OC)c1	35µM*
CN(c1ccccc1)c1ccc2c(n1)CN(Cc1ccccc1)C(=O)CO2	35µM*
Cc1noc(-c2nc(-c3cccc(C(F)(F)F)c3)no2)n1	i
CC(=O)Nc1c(-c2ccccc2)c(C)nn1-c1ccc(C(=O)N2CCN(C)CC2)cc1	i
O=C(O)C[C@@H]1CCN(S(=O)(=O)c2cccs2)C[C@@H]1CC1=NCCc2ccccc21	i
O=C(c1ccccc1F)N(Cc1ccco1)C1CC1	i
Cn1cccc1CN1CCC2CC(=O)NCCC2C1 (stereo not given)	100µM*
O=[S+]([O-])(c1cccnc1)c1nnn2c1nc(N1CCOCC1)c1ccccc12	i
N#Cc1nc(-c2ccc(S(=O)(=O)N3CCCCC3)cc2)oc1NCCCN1CCOCC1	i
CC1CCN(c2c(S(=O)(=O)c3ccccc3)cnc3cc4c(cc23)OCCO4)CC1	i
CC(=O)c1cnn(-c2cc(NC3CCCC3)nc(-c3ccccc3)n2)c1C	i
CN1CCN(C(=O)CCn2cnc3c2c(=O)n(C)c(=O)n3C)CC1	i
CCc1ccc(C(=O)N2CCC(CC(=O)NCc3ccccc3)C2)cc1 (stereo not given)	i
Cc1ccc(Nc2nc(N)c(C(=O)c3c(C)[nH]c4ccccc34)s2)c(C)c1	i
CCCC(N)c1ccc(C23CC4CC(CC(C4)C2)C3)cc1 (stereo not given)	i
N#Cc1ccc(C(=O)NCCCC2CCCC2)cc1	i
O=C(Oc1ccc(OCc2ccccc2)cc1)c1cnc2ccccc2n1	i
COc1ccc(C(=O)N2CCc3ccc(C(=O)NCc4cccs4)cc32)cc1	i
COc1ccc(Br)cc1COC(=O)c1ccc(OC)c(OC)c1OC	i
